From PubChem BioAssay AID1259312 (Keith Lab, Institute of Cancer Science, University of …, 2017)
About 200 (4.4%) of roughly 4,500 compounds were called active. The entries come from a sample that favours actives as a whole. Unmarked numbers belong to inactive results.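 How the source made its calls: active means cell survival measured by absorbance rises more than 2.5-fold over infected cells without compound; inactive means the rest.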

experiment: survival after telomere uncapping, modulators, primary screen, cell-based (AID 1259312); conditions: HCT116 + Ad-hTR-mut, MTT, 5 d; at 10 µM, active compounds read high;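 further: virus expresses mutant telomerase RNA that uncaps telomeres and kills cells; compound added 2 days after infection so exposure lasts 3 days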

| Structure (SMILES) | fold change |
| --- | --- |
| COc1ccc2c(c1)-c1c(ssc1=S)C(C)(C)N2C(=O)CSc1ncn[nH]1 | -3.53 |
| O=C1Nc2ccccc2C1=Nc1ccc(SC(F)F)cc1 | active |
| S=c1[nH]nc(-c2ccccc2)n1C1CCCCC1 | 1.07 |
| CN(C)c1ccc(/C=N/c2nccs2)cc1 | -1.55 |
| FC(c1nc2ccccc2[nH]1)C(F)(F)F (stereo not given) | 2.19 |
| Nc1ncnc2nc(SCCOc3ccccc3F)[nH]c12 | -1.17 |
| N#CC1=C(N)n2c(s/c(=C\c3ccc(Br)cc3)c2=O)=C(C#N)C1c1ccc(Br)cc1 (stereo not given) | -1.13 |
| COc1ccc(C2C3CCC=C3C(C#N)=C(N)C2(C#N)C#N)c(OC)c1 (stereo not given) | 1.26 |
| O=c1oc(-c2cccc(F)c2)nc2ccc(Br)cc12 | -1.47 |
| Cn1c(=O)c2c(nc(NCCOc3ccc(Cl)cc3)n2C)n(C)c1=O | 1.16 |
| NNC(=O)C(=O)Nc1nccs1 | -2.19 |
| O=C(O)CN(CP(=O)(O)O)CP(=O)(O)O | -4.38 |
| O=[N+]([O-])c1cc(Cl)ccc1NC1CCCCC1 | 4.77 (active) |
| CCN(C(=O)c1cccs1)C1CCCCC1 | -1.05 |
| NS(=O)(=O)c1cc(C(=O)O)c(Cl)cc1Cl | -1.78 |
| COc1cc(NC(=O)CCC(=O)O)nc(OC)n1 | -1.34 |
| CCOC(=O)c1c(NC(=O)C(F)(F)F)sc2c1CCN(C(=O)OCC)C2 | 1.21 |
| Cc1cc(C)c(O)c(C(CC(C)C)c2cc(C)cc(C)c2O)c1 | -4.02 |
| CS(=O)(=O)N1CCc2ccccc21 | 1.49 |
| O=S(=O)(NCc1ccc2c(c1)OCO2)c1ccc2oc3ccccc3c2c1 | 1.03 |
| CC(C)N1C=C(Cc2cccnc2)C2=C(C1)C(c1cccnc1)C(C#N)=C(N)O2 (stereo not given) | 2.25 |
| O=c1[nH]cnc2sc3c(c12)CCCC3 | 1.23 |

| Structure (SMILES) | fold change |
| --- | --- |
| COc1ccc(OC)c(N=Cc2cc(Br)ccc2O)c1 | active |
| OCCOc1c(Cl)cc(Cl)c2cccnc12 | -1.42 |
| O=C1NC(=S)S/C1=C\c1ccsc1 | -1 |
| Clc1cccc(N2CCN(Cn3nnc4ccccc43)CC2)c1 | 3.04 (active) |
| CC(=O)Nc1sc2c(c1C(N)=O)CCCCC2 | 1.05 |
| COc1cc(C2C(C#N)=C(N)Nc3oc(C)nc32)cc(OC)c1OC (stereo not given) | 2.2 |
| COC(=O)/C(C#N)=C\c1cccn1C | 4.23 (active) |
| O=S(=O)(c1ccccc1)N1CCc2ccccc21 | -1.19 |
| Cc1cccc2c1N(C(=O)c1ccc(-c3ccccc3)cc1)C(C)(C)c1ssc(=S)c1-2 | -1.16 |
| NC(=O)c1no[n+]([O-])c1C(N)=O | -1.25 |
| CCCCc1ccc(-c2csc(N)c2C#N)cc1 | -1.78 |
| Fc1ccc(CSc2nnc(SCc3ccccc3F)s2)cc1 | -1.07 |
| O=C(O)CCCn1c(=O)n(CCCC(=O)O)c2ccccc21 | 3.81 (active) |
| N#Cc1c(N)nc2c(c1-c1ccc(Cl)cc1Cl)CCCCC2 | 4.06 (active) |
| N#CC1=C(N)C(C#N)=c2s/c(=C/c3c(F)cccc3Cl)c(=O)n2C1c1c(F)cccc1Cl (stereo not given) | 2.98 (active) |
| COC(=O)CCC(C)C1CCC2C3C(C[C@H](O)C12C)C1(C)CC[C@@H](O)CC1C[C@H]3O (stereo not given in full) | 4.26 (active) |
| O=[N+]([O-])c1ccc(O)c(N=Cc2cc(Br)cc([N+](=O)[O-])c2O)c1 | inactive |
| C[C@H](CCC(=O)O)[C@H]1CC[C@H]2[C@@H]3[C@H](O)C[C@@H]4C[C@H](O)CC[C@]4(C)[C@H]3C[C@H](O)[C@]12C | -1.01 |
| Clc1ccc(N=Cc2cccs2)cc1 | 1.21 |
| C=CCNC(=O)c1nn(C)c(=O)c2ccccc12 | -1.08 |
| CN(Cc1cccs1)C(=S)SCCO | 1.27 |
| O=C(COc1ccccc1)N=Nc1c(O)[nH]c2ccccc12 | inactive |

| Structure (SMILES) | fold change |
| --- | --- |
| Cc1ccc2c(c1)C(O)(CC(=O)c1ccc3c(c1)OCO3)C(=O)N2 (stereo not given) | -1.44 |
| N#Cc1cnn2cc(-c3[nH]ncc3[N+](=O)[O-])cnc12 | 3.75 (active) |
| C=CCN1C(=O)/C(=C2\SC(=S)N(CCC)C2=O)c2ccccc21 | -1.1 |
| CSc1nnnn1-c1ccccc1 | -1.25 |
| O=S(=O)(Nc1ccc(Cl)cc1)c1ccc(NS(=O)(=O)c2ccc3c(c2)OCCO3)cc1 | -1.18 |
| N#CC1=C(N)OC2=C(C(=O)CCC2)C1c1ccc2c(c1)OCO2 (stereo not given) | 1.15 |
| O=S(=O)(Nc1ccc(Br)cc1)c1ccc(Cl)cc1 | 1.91 |
| CCOC(=O)C1=C(C)NC2=C(C(=O)CC(C)(C)C2)C1c1ccc(C)s1 (stereo not given) | -1.32 |
| COC(=O)/C(C#N)=C\c1ccc(C)o1 | -2.41 |
| c1ccc(CC2COC(C3=N[C@@H](Cc4ccccc4)CO3)=N2)cc1 (stereo not given in full) | 1.27 |
| O=C(O)C1OC(O)C(O)C(O)C1O (stereo not given) | -2.05 |
| CCC1CN2CCc3cc(OC)c(OC)cc3[C@@H]2C[C@@H]1C[C@H]1NCCc2cc(OC)c(OC)cc21 (stereo not given in full) | -4.98 |
| Cn1cc([N+](=O)[O-])c(C(=O)n2cccn2)n1 | -1.36 |
| O=[N+]([O-])c1ccc(O)c(N=Cc2cc(Br)cc(Br)c2O)c1 | active |
| CCOC(=O)c1c(NC(=O)C23CC4CC(CC(C4)C2)C3)sc2c1CCCCC2 | -1.2 |
| O=C(O)C1=NN(c2ccc(S(=O)(=O)O)cc2)C(=O)C1 | 1.74 |
| Oc1ccc(Br)cc1C=Nc1cc(Cl)ccc1Cl | inactive |
| COc1ccc(C(=CCl)c2ccc(OC)c(Br)c2)cc1Br | -2.67 |
| O=[N+]([O-])c1cc(Br)cc(C=Nc2cc(Cl)cc(Cl)c2)c1O | inactive |
| CC(C)(C)c1ccc(-c2nnc(-c3ccc(Cl)cc3Cl)o2)cc1 | -1.32 |
| Cc1cc(C)cc(OCC(=O)N=Nc2c(O)[nH]c3ccccc23)c1 | inactive |
| Cc1ccc(C2C(C#N)=C(N)OC3=C2C(=O)CC(C)(C)C3)s1 (stereo not given) | -4.43 |

| Structure (SMILES) | fold change |
| --- | --- |
| CC(C)OC(=O)/C(C#N)=C\c1cccn1C | -3.04 |
| O=[N+]([O-])c1ccc(N2CCN(S(=O)(=O)c3ccc4ccccc4c3)CC2)c2ncccc12 | -1.06 |
| ClCCOc1nc(OCCCl)nc(OCCCl)n1 | 2.12 |
| CCOC(=O)c1sc(N2N=C(C)/C(=C\c3ccc(C)o3)C2=O)nc1C | -1.12 |
| O=S(=O)(Nc1cc(Cl)c(Cl)cc1Cl)c1ccc(Cl)cc1 | 3.01 (active) |
| CCOC(=O)C1CCN(C(C)=O)CC1 | 3.8 (active) |
| O=S(=O)(Nc1cccnc1)c1cc(Cl)ccc1Cl | 1.16 |
| CC(Sc1ccccn1)c1nc(N)nc(N2CCCc3ccccc32)n1 (stereo not given) | -4.94 |
| Cc1cc(NS(=O)(=O)c2ccc(N)cc2)no1 | -1.35 |
| CC(=O)c1c(C)nc(-c2cccs2)n1O | -1.92 |
| CCc1sc(C(C2C(=O)CC(C)(C)CC2=O)C2C(=O)CC(C)(C)CC2=O)cc1[N+](=O)[O-] | 3.11 (active) |
| COc1ccc(OC)c(/C=C/c2[nH]c(=O)[nH]c(=O)c2[N+](=O)[O-])c1 | 1.29 |
| CCOC(=O)CC[C@@H](C)[C@H]1CC[C@H]2[C@@H]3[C@H](O)C[C@@H]4C[C@H](O)CC[C@]4(C)[C@H]3C[C@H](O)[C@]12C | -1.19 |
| O=[N+]([O-])c1ccc(N=Cc2cc(Br)cc(Br)c2O)c(O)c1 | inactive |
| CC12C=CC(=O)C=C1CCC1C3CC(O)C(O)(C(=O)CO)C3(C)CC(O)C12F (stereo not given) | 1.13 |
| O=C1c2ccccc2NC2(C(=O)Nc3ccccc32)N1c1ccc2c(c1)oc1ccccc12 (stereo not given) | 1.13 |
| O=[N+]([O-])c1ccc(Nc2ccc(O)cc2)c([N+](=O)[O-])c1 | -1.07 |
| NCC1NCCc2ccccc21 (stereo not given) | -1.4 |
| CN1C(=O)/C(=C2\SC(=S)N(CCS(=O)(=O)O)C2=O)c2ccccc21 | 4.3 (active) |
| Cc1nnc(SCC(=O)Nc2sc3c(c2C#N)CCC3)s1 | -1.54 |
| NC(=O)CSc1nnc(SCC(N)=O)s1 | -3.2 |
| O=[N+]([O-])c1ccc(S(=O)(=O)N2CCOCC2)cc1 | 2.47 |

| Structure (SMILES) | fold change |
| --- | --- |
| CCc1sc(/C=C(/C#N)C(=O)OC(C)C)cc1Br | -3.71 |
| Nc1nc(-c2ccc(Cl)c(Cl)c2)cs1 | 1.69 |
| Cn1c(SC2CCOC2=O)nc2ccccc2c1=O (stereo not given) | -1.35 |
| N#CC1=C(N)C(C#N)=c2s/c(=C/c3ccc(F)cc3)c(=O)n2C1c1ccc(F)cc1 (stereo not given) | 2.25 |
| CCCNS(=O)(=O)c1cc(Cl)ccc1Cl | -2.13 |
| CC1CC[C@H](C(C)C)C(O)C1 (stereo not given in full) | -1.42 |
| O=S(=O)(c1ccc(NC(=S)Nc2ccccc2)cc1)N1CCCCC1 | -2.08 |
| O=C1NC(=O)/C(=C/c2cc(Br)ccc2OCc2ccc(F)cc2)N1 | -1.15 |
| CCn1c(=O)n(CC)c2cc(S(=O)(=O)NC3CCCCC3)ccc21 | 1.22 |
| Oc1ccc(Br)c(C=Nc2ccc(-c3ccc(N=Cc4cc(Br)ccc4O)cc3)cc2)c1 | active |
| c1ccc2c(c1)[nH]c1nc3nnnn3nc12 | active |
| COc1ccc2c(c1)-c1c(ssc1=S)C(C)(C)N2 | 3.31 (active) |
| COc1ccc(OC)c(N=Cc2cc(Cl)cc(Cl)c2O)c1 | inactive |
| Oc1c(Br)cc(Br)cc1C=Nc1ccc(Cl)c(Cl)c1 | inactive |
| O=C1c2ccccc2C(O)(O)C1(O)C1(O)C(=O)c2ccccc2C1(O)O (stereo not given) | -1.12 |
| CN1C(=O)c2ccc([N+](=O)[O-])cc2C1=O | 1.34 |
| O=c1[nH]nc(CSCc2ccc3nsnc3c2)[nH]1 | active |
| CSc1nc(-c2ccc([N+](=O)[O-])cc2)nn1C | -3.83 |
| O=C1CCCN1c1ccc(NS(=O)(=O)N2CCCCC2)cc1 | -1.3 |
| CC1(C)Nc2ccccc2-c2c1ssc2=S | 4.78 (active) |
| CS(=O)(=O)N1CCc2ccccc2C1 | -1.26 |
| COC(=O)C1=C(C)NC(=S)NC1c1cccs1 (stereo not given) | 1.16 |
